# Screening data deposited in PubChem by several laboratories.
# Sampled rows, rich in hits. Any-hit rate of the full collection: about 3.9%.
# Anthrax LF prot: blocks Bacillus anthracis lethal factor protease | P15917 | multiplex microsphere protease cleavage assay, LF | inhibition, % at 10 µM | 0.12% of 360,000 active | AID 588501; also: plate controls were buffer without enzyme for full effect and enzyme alone for no effect
# Target sequence (P15917 whole entry, looked up): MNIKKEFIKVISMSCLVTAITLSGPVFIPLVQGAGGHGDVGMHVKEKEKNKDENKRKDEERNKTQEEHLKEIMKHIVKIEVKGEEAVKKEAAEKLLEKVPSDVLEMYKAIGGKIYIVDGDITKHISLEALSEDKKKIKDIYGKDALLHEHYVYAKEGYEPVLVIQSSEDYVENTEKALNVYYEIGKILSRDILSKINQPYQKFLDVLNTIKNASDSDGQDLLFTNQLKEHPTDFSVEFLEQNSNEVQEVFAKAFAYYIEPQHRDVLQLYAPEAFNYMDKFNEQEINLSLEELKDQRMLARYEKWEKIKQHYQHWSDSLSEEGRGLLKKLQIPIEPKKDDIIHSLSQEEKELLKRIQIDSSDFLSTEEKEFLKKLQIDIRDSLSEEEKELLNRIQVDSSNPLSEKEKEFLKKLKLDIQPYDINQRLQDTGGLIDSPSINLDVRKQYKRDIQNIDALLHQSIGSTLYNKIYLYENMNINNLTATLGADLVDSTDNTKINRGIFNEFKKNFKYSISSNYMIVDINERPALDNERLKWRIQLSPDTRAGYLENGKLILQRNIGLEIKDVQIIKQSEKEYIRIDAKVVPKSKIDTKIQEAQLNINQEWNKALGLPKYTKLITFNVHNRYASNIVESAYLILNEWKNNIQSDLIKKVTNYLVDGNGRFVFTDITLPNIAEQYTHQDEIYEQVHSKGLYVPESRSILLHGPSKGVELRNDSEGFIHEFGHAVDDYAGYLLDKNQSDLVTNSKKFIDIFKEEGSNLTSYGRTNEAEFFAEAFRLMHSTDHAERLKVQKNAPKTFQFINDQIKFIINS
# Bead autofluor: counter-screen for toxin protease inhibitors: compound fluorescence; AID 624483; fluorescence intensity (concentration not given with the values); 3.1% of 360,000 active; compound autofluorescence counterscreen, microsphere flow cytometry; active compounds read high; in the data active = fluorescence intensity above about 16000
# 3CLpro inhibitor: SARS-CoV 3CLpro protease inhibition; AID 1706; recombinant SARS-CoV 3CLpro, quenched FRET peptide cleavage; P0C6X7; inhibition, % at 6 µM; 0.14% of 290,000 active; in the data active = inhibition above about 12%
# BoNT F protease: blocks Botulinum neurotoxin F light chain protease; 0.22% of 360,000 active; Multiplex microsphere protease cleavage assay, flow cytometry; inhibition, % at 10 µM; AID 588497; in the data active = inhibition above about 35%, passing the limit was not always enough; also: plate controls were buffer without enzyme for full effect and enzyme alone for no effect
# BoNT A protease: blocks Botulinum neurotoxin A light chain protease; inhibition, % at 10 µM; multiplex microsphere protease substrate cleavage, flow cytometry; 0.17% of 360,000 active; also: plate controls were buffer without enzyme for full effect and enzyme alone for no effect
# CCHF vOTU inh-1: CCHFV vOTU protease inhibition; Pep-AMC fluorescence; AID 651958; 0.55% of 370,000 active; inhibition, % at 11.5 µM; in the data active = inhibition above about 30%; also: 0% = vehicle wells with enzyme and 100% = no enzyme wells
# CCHF vOTU inh-2: CCHFV vOTU protease inhibition, confirmation; 17% of 1,900 active; Recombinant CCHFV vOTU, Pep-AMC fluorescence; inhibition, % at 11.5 µM; shares compounds with CCHF vOTU inh-1; in the data active = inhibition above about 30%
# Numbers without * were called inactive; nt = no result shown. Rule as the data show it, unless noted: active = inhibition above about 30%; inconclusive = no clear call, values can overlap the other calls; inactive = below that.
SMILES,Anthrax LF prot,Bead autofluor,3CLpro inhibitor,BoNT F protease,BoNT A protease,CCHF vOTU inh-1,CCHF vOTU inh-2
CCOC(=O)c1sc(NC(=O)c2ccc(Br)o2)cc1C,-2,2861,3,-4,0,31*,-4
Cn1cccc1CC(=O)NN=Cc1cccc(F)c1,nt,nt,nt,nt,nt,2,nt
COc1cc(/C=N/N=C2/NC(=O)C(CC(=O)O)S2)ccc1OCc1ccc(Cl)cc1 (centres undefined),0,2151,10,3,0,34*,17
COCC1CN(CCc2ccc(F)cc2)S(=O)(=O)c2c(OCCN3C(=O)[C@@H]4[C@H](C3=O)[C@@H]3C=C[C@H]4C3)cccc2O1 (some centres undefined),nt,nt,nt,nt,nt,2,nt
O=C(Cc1ccc(NC(=O)C2CCCN(C(=O)c3ccccc3)C2)cc1)Nc1cccc(C(=O)N2CCCCC2)c1 (centres undefined),nt,nt,nt,nt,nt,32*,-21
COc1ccc(NC(=O)c2ccc(OCC3CCCO3)cc2)cc1OC (centres undefined),2,3403,nt,-13,-1,38*,-14
CCCn1c(SCC(=O)Nc2ccc(Cl)cn2)nnc1C1CC1,-2,5814,2,3,0,34*,3
COc1cc(-n2c(C)cc(O)cc2=O)ccc1Cl,nt,nt,nt,nt,nt,-3,nt
CC1CCC(C(C)C)C(OC(=O)COC(=O)c2ccc(N)cc2)C1 (centres undefined),-1,2721,4,2,0,-4,nt
COc1cc2c(cc1NCc1ccccn1)oc1ccccc12,0,3104,8,-4,4,30*,-5
CCCCOc1cc(NCc2ccccc2)c2ncn(C(C)C)c2c1,-8,5119,nt,-2,-1,37*,10
COC(=O)c1cccc(Nc2cc(C)n(-c3cccc(C(=O)OC)c3)c(=O)c2)c1,nt,nt,nt,nt,nt,20,nt
CCOc1ccc(/C=C2\SC(=S)N(NS(=O)(=O)c3ccccc3)C2=O)cc1OC,-1,3839,10,-4,-1,41*,10
CC(C)(C)OC(=O)NCCCC[C@H](NC(=O)c1[nH]cnc1C(=O)N[C@@H](Cc1ccccc1)C(=O)OCc1ccccc1)C(=O)OC(C)(C)C,-1,3863,nt,-1,0,31*,13
CC1=Nc2ccccc2/C1=C/c1sc(=S)n(-c2cccc(C(=O)O)c2)c1O,1,3102,-6,-1,2,36*,26
C=CC[C@H](CC(=O)N(CCO)Cc1ccccc1)C(=O)N[C@H](COC(=O)[C@@H](CC=C)Cc1ccc(F)cc1)Cc1c[nH]c2ccccc12,2,3843,nt,-11,0,31*,7
COc1ccc(NC(=O)c2sc(=O)n(Cc3ccc(F)c(Cl)c3)c2C)cc1OC,-7,5481,nt,0,0,31*,-14
Cc1ccc(NC2=C(NCCO)C(=O)c3ccccc3C2=O)cc1,1,1948,7,-1,0,115*,42*
O=c1c2cccnc2nc2n1CCCCC2,1,3152,0,-4,-1,-3,nt
COc1ccc(S(=O)(=O)N2CCC(C(=O)NCc3cccc(OC)c3)CC2)cc1,-3,4495,9,18,0,17,nt
Cc1ccc(NC(=O)c2cc(-c3cccs3)on2)cc1,3,3274,-4,-4,-1,6,nt
COc1ccc(C[C@@H]2c3cc(O)c(OC)cc3CCN2C)cc1O,-3,2824,1,-6,0,12,nt
CCc1ccc(S(=O)(=O)Nc2ccc(O)c3ccccc23)cc1,-1,3517,-3,-3,-1,62*,-16
O=C(Nc1ncc2c(n1)-c1ccccc1OC2)c1ccc(F)cc1,-7,3958,-2,-1,-1,-158,nt
COCCCn1c(N)c(C(=O)Nc2sc3c(c2C(=O)OC)CCCC3)c2nc3ccccc3nc21,-8,11968,-3,-4,-1,35*,-23
SMILES,Anthrax LF prot,Bead autofluor,3CLpro inhibitor,BoNT F protease,BoNT A protease,CCHF vOTU inh-1,CCHF vOTU inh-2
Nc1scc2c(C(=O)N/N=C/c3ccc(Cl)cc3)nn(-c3ccccc3)c(=O)c12,-6,8722,-1,1,2,36*,64*
COc1ccccc1C(CCNCc1ccc(N(C)C)cc1)c1ccc(OC(C)C)cc1 (centres undefined),-20,4173,2,-43,-2,33*,-12
Cc1ccc(-n2c(SCC(=O)Nc3ccccc3-c3ccccc3)nnc2-c2ccccn2)cc1,nt,nt,nt,nt,nt,2,nt
COC(=O)[C@]12C[C@H](CC(=O)NCC34CC5CC(CC(C5)C3)C4)C(=O)N(CCC3=CCCCC3)C1=C[C@H](COCc1ccccc1)O[C@@H]2C,nt,nt,nt,nt,nt,11,nt
COc1ccc(-n2c(SCC(=O)Nc3ccccc3-c3ccccc3)nnc2-c2ccccc2)cc1,nt,nt,nt,nt,nt,9,nt
O=C1c2cccc3c([N+](=O)[O-])ccc(c23)C(=O)N1c1ccccn1,2,2295,4,12,2,9,nt
Cc1cc(N2CCN(C(=O)OC(C)(C)C)C[C@@H]2C)ccc1Br,nt,nt,nt,nt,nt,6,nt
Cc1oc2c(cc(NS(=O)(=O)c3ccc(F)cc3)c3ccccc32)c1C(=O)O,16,4051,8,-7,0,30*,-10
CC(=O)Nc1ccc(S(=O)(=O)/N=C2\C(=O)c3ccccc3C([O-])=C2n2cc[n+](-c3ccccn3)c2)cc1,1,4872,2,-16,-1,68*,58*
CC(CN1CCOCC1)OC(=O)c1ccccc1Br (centres undefined),-1,2955,3,-1,0,32*,-28
Cc1cccc(S(=O)(=O)C(C#N)c2nc3ccccc3nc2N2CC(C)OC(C)C2)c1 (centres undefined),0,8102,-5,-8,2,-11,nt
Cc1ccc(-n2c(SCC(=O)Nc3ccccc3-c3ccccc3)nnc2-c2cccs2)cc1,nt,nt,nt,nt,nt,-1,nt
CC(C)C[C@H](NC(=O)c1[nH]cnc1C(=O)N[C@@H](C)C(=O)OC(C)(C)C)C(=O)OC(C)(C)C,-3,4064,nt,-6,-1,30*,32*
CCCCCCn1c(=O)n2n(c1=O)[C@@H]1CN(S(=O)(=O)c3ccc(C)cc3)C[C@]1(O)[C@@H](OC(=O)Nc1cccs1)C2,-5,4289,nt,-4,0,34*,-6
CCOc1ccccc1NC(=O)CN1CCC(NC(=O)c2ccccc2)CC1,-2,2372,-3,-7,0,-8,nt
O=C(NC1CCCCC1)C(c1ccccc1F)N(C(=O)c1csnn1)C1CCCC1 (centres undefined),5,3718,-1,-4,-3,65*,-6
COc1cc(/C=C2/NC(=O)N(Cc3ccccc3F)C2=O)cc(OC)c1O,-1,2190,-1,-1,1,40*,-12
Cc1cc(C)nc(N2CCC(C(=O)NCc3cccc(C(F)(F)F)c3)CC2)n1,-6,4485,-5,17,-1,1,nt
